Results filed as inconclusive are left out. Activity calls are given as the source filed them. Calls come from the whole dose curve; as a rule, active = well fitted curve in the direction sought with a large enough effect; inconclusive = small, poorly fitted or top-dose-only effect, or another doubt; inactive = no such curve, though single readings can be large; an effect the other way counts as inactive or inconclusive.
How the values were obtained:
[1] = system: CRL-7250; experiment: Cytotoxic Profiling of Annotated Libraries Using Quantitative High-Throughput Screening (AID 1296008); conditions: Five cell lines viability, CellTiter-Glo ATP luminescence, 48-72 h; max response: active compounds read low; note: nearly all actives have a fitted effect of over 60% in size; for max response: % is set by controls: 0 for no effect and ±100 for the full control effect
In short: (§1)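 Compounds were pin-transferred onto cells and incubated 48 or 72 hr at 37 degree Celsius, 95% humidity. CellTiter-Glo was added, plates sat 10 min at room temperature, then ATP-coupled luminescence was imaged as the viability read-out.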

[2] = system: HEK293; experiment: as above; conditions: Five cell lines viability, CellTiter-Glo ATP luminescence, 48-72 h; max response: active compounds read low
In short: as §1

[3] = system: HaCat; experiment: as above; conditions: Five cell lines viability, CellTiter-Glo ATP luminescence, 48-72 h; max response: active compounds read low
In short: as §1

[4] = system: KB-3-1; experiment: as above; conditions: Five cell lines viability, CellTiter-Glo ATP luminescence, 48-72 h; max response: active compounds read low
In short: as §1

[5] = system: NIH3T3; experiment: as above; conditions: Five cell lines viability, CellTiter-Glo ATP luminescence, 48-72 h; max response: active compounds read low
In short: as §1

[6] = system: HEK293T; experiment: qHTS assay to identify novel small-molecules to repurpose for Merkel cell carcinoma treatment (AID 1296009); conditions: MCC and control cell lines, CellTiter-Glo viability, 72 h; series mostly up to 44.8 µM; note: nearly all actives have a fitted effect of over 60% in size
In short: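 Luminescence from CellTiter-Glo, read 10 min after addition at room temperature, reported viability following a 72 hr, 37 degree celsius treatment with NPC or MIPE compounds in titration; values normalized to plate controls.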

[7] = system: C33A; experiment: Primary qHTS to identify gynecologic anti-cancer compounds using libraries of approved drugs and bioactive compounds (AID 1345084); conditions: Gynecologic cancer cell panel viability, ATPlite luminescence, 48 h; series mostly up to 57.5 µM; note: % is set by controls: 0 for no effect and ±100 for the full control effect; nearly all actives have a fitted effect of over 55% in size
In short: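 Cytotoxicity screen measuring ATP content by luciferase luminescence. Each compound is applied at five concentrations for 48 h at 37 C with 5% CO2.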

CCNC(=O)[C@@H]1CCCN1C(=O)[C@H](CCCN=C(N)N)NC(=O)[C@H](CC(C)C)NC(=O)[C@@H](C)NC(=O)[C@H](Cc1ccc(O)cc1)NC(=O)[C@H](CO)NC(=O)[C@H](Cc1c[nH]c2ccccc12)NC(=O)[C@H](Cc1cnc[nH]1)NC(=O)[C@@H]1CCC(=O)N1
inactive: outcome [1] | outcome [2] | max response [3] -3.68% | max response [4] 8.19% | max response [5] -1.38% | Potency [6] | Potency [7]

c1nc(NC2CCCCCC2)c2cc(CNC[C@H]3CCCO3)sc2n1
inactive: outcome [1] | outcome [2] | max response [3] -3.62% | max response [4] -9.77% | max response [5] 3.78% | Potency [6] | Potency [7]

CC[C@H]1OC(=O)[C@H](C)[C@@H](O[C@H]2C[C@@](C)(OC)[C@@H](O)[C@H](C)O2)[C@H](C)[C@@H](O[C@@H]2O[C@H](C)C[C@H](N(C)C)[C@H]2O)[C@@](C)(O)C[C@@H](C)[C@@H]2N[C@@H](COCCOC)OC([C@H]2C)[C@]1(C)O
inactive: max response [1] -11.1% | outcome [2] | max response [3] -20.8% | outcome [4] | max response [5] -6.11% | Potency [6] | Potency [7]

C[C@H]1[C@H](C)CC[C@]2(C(=O)O)CC[C@]3(C(=O)O)C(=CCC4[C@@]5(C)CC[C@H](O[C@@H]6O[C@H](C)[C@@H](O)[C@H](O)[C@H]6O)C(C)(C)C5CC[C@]43C)[C@H]12 (some centres undefined)
inactive: max response [1] -5.62% | outcome [2] | max response [3] 2.99% | max response [4] 1.93% | outcome [5] | Potency [6] | Potency [7]

CC1=C2CC3OC3(C)CCC3OC3(C)CC2OC1=O (centres undefined)
inactive: max response [1] -1.41% | outcome [2] | max response [3] -1.36% | outcome [4] | max response [5] -7.4% | Potency [6] | Potency [7]

CC(=O)O[C@@]1(C)C[C@@H](O)[C@]2(O)C=CO[C@@H](O[C@@H]3O[C@H](CO)[C@@H](O)[C@H](O)[C@H]3O)[C@@H]21
inactive: max response [1] -0.355% | outcome [2] | max response [3] 3.46% | outcome [4] | outcome [5] | Potency [6] | Potency [7]

C[C@@H]1O[C@@H](O[C@H]2[C@H](O[C@H]3[C@H](O[C@H]4CC[C@@]5(CO)C(CC[C@]6(C)C5CC=C5C7CC(C)(C)C[C@@H](O)[C@]7(C)CC[C@]56C)C4(C)C)O[C@H](C(=O)O)[C@@H](O)[C@@H]3O)OC[C@@H](O)[C@@H]2O)[C@H](O)[C@H](O)[C@H]1O (some centres undefined)
inactive: outcome [1] | outcome [2] | max response [3] 4.17% | max response [4] 5.01% | max response [5] -0.118% | outcome [6] inactive [at 9.27 µM] | activity change, negative = cytotoxicity [7] -1.54% [at 11.6 µM]

CC1NC(=O)C(Cc2c[nH]c3ccccc23)NC1=O (centres undefined)
inactive: max response [1] 2.89% | outcome [2] | max response [3] 2.4% | max response [4] 6.79% | max response [5] 2.54% | Potency [6] | Potency [7]

N[C@@H](CC(=O)N1CCn2c(nnc2C(F)(F)F)C1)Cc1[nH]nc2c(F)c(F)ccc12
inactive: max response [1] -0.191% | outcome [2] | max response [3] -2.51% | max response [4] -3.58% | max response [5] -1.97% | Potency [6] | Potency [7]

CC1(C)CC[C@]2(C(=O)O)CC[C@]3(C)C(=CCC4[C@@]5(C)C[C@@H](O)[C@H](O)C(C)(C)C5CC[C@]43C)[C@@H]2[C@@H]1O (some centres undefined)
inactive: max response [1] -1.48% | outcome [2] | max response [3] -22.1% | max response [4] 0.492% | max response [5] -12.3% | Potency [6] | Potency [7]

CC1(C)CCCC2(C)C1C(O)C=C(CO)C2(O)C(=O)O (centres undefined)
inactive: max response [1] 3.48% | outcome [2] | max response [3] -13.1% | max response [4] 3.33% | max response [5] 3.08% | Potency [6] | Potency [7]

CC(/C=C/C1(O)C2(C)COC1(C)CC(=O)C2)O[C@@H]1O[C@H](CO)[C@@H](O)[C@H](O)[C@H]1O (some centres undefined)
inactive: max response [1] -2.92% | outcome [2] | max response [3] 3.45% | outcome [4] | max response [5] 3.43% | Potency [6] | Potency [7]

C=C1CCC2[C@@](C)(C=O)CCC[C@]2(C)[C@H]1CC/C(C)=C/CO (some centres undefined)
inactive: outcome [1] | outcome [2] | max response [3] 3.6% | max response [4] 7.89% | max response [5] 1.05% | Potency [6] | Potency [7]

CC(CO[C@@H]1O[C@H](COC(=O)/C=C/c2ccc(O)c(O)c2)[C@@H](O)[C@H](O)[C@H]1O)C1(O)COC(=O)C1 (some centres undefined)
inactive: max response [1] -2.89% | outcome [2] | max response [3] 3.48% | max response [4] -4.71% | max response [5] -5.15% | Potency [6] | Potency [7]

c1ccc(Cc2ncc3c(n2)CCNCC3)cc1
inactive: max response [1] -2.57% | outcome [2] | max response [3] -4.11% | max response [4] 0.381% | outcome [5] | Potency [6] | Potency [7]

O=C1NC(Cc2ccc(O)cc2)C(=O)N2CCCC12 (centres undefined)
inactive: max response [1] -11.1% | outcome [2] | max response [3] -15.4% | max response [4] 8.78% | max response [5] -0.188% | Potency [6] | Potency [7]

CC1(C)O[C@]23C[C@H]1C[C@H](OC(=O)c1ccoc1)[C@]2(C)[C@@H](OC(=O)c1ccoc1)CCC3(C)O (some centres undefined)
inactive: max response [1] 0.391% | outcome [2] | max response [3] 2.39% | max response [4] 7.96% | max response [5] -0.102% | Potency [6] | Potency [7]
